FEN1 inhibitor = qHTS Assay for the Inhibitors of Human Flap endonuclease 1 (FEN1); Recombinant FEN1 flap cleavage, fluorescence, 15 min; Potency, µM (doses to about 114 µM), most hits filed as inhibitors; 390,000 compounds, 0.35% hits; also: nearly all actives have a fitted effect of over 65% in size
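Quantitative HTS format: each compound was titrated, incubated with 10 nM nuclease for 15 min at room temperature, then challenged with flap substrate at 50 nM final. Signal change over 15 min gave concentration–effect curves.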
Pol eta inh = qHTS for Inhibitors of Polymerase Eta; AID 588591, 2011; Potency, µM (top dose mostly 114 µM), most hits filed as inhibitors; recombinant Pol eta, fluorescent DNA replication assay; 390,000 compounds, 1.2% hits; DNA polymerase eta (Homo sapiens), Q9Y253
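Pol eta (10 nM) was preincubated with compounds for 15 min at room temperature, after which fluorescent replication substrate (50 nM final) was added to start the reaction. Fluorescence was read kinetically at 0 and 10 min.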
Pol beta inh = qHTS Assay for Inhibitors of DNA Polymerase Beta | 340,000 compounds, 1.3% hits | AID 485314, 2010 | Potency, µM (titrated, usually from 114 µM), actives largely listed as inhibitors | Pol beta primer extension/strand displacement, fluorescence kinetic
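Homogeneous kinetic assay of primer extension and strand displacement by 10 nM Pol beta, preincubated 15 min at room temperature with compound before 50 nM substrate (final) was added. Read at 0 and 10 min; four-parameter Hill fit.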
TDP1 block = qHTS Assay for Inhibitors of Tyrosyl-DNA Phosphodiesterase (TDP1); Tyrosyl-DNA phosphodiesterase 1 (Homo sapiens), Q9NUW8; recombinant TDP1, AlphaScreen DNA substrate cleavage; Potency, µM (series often up to 130 µM), hits mostly inhibitors; 350,000 compounds, 0.28% hits; also: nearly all actives have a fitted effect of over 40% in size
Target sequence (Q9NUW8 whole entry, looked up): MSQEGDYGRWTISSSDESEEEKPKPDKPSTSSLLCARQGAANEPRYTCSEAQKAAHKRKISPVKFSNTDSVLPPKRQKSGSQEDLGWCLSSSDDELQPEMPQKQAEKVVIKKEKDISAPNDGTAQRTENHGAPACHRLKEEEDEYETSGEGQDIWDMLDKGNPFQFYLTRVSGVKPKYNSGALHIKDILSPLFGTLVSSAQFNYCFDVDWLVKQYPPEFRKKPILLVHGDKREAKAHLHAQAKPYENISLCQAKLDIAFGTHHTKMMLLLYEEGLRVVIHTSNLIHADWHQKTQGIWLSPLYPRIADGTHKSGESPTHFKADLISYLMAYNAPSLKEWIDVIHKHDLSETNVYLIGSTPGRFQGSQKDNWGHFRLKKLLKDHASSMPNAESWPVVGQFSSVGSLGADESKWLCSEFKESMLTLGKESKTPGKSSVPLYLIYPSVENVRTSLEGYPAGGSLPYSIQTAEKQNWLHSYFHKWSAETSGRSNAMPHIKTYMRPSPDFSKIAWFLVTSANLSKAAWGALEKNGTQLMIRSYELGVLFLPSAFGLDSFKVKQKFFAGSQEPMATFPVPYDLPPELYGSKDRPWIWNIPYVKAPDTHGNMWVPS
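Enzyme-compound mixtures sat 15 min at room temperature, followed by a 5 min reaction with 15 nM final substrate and 10 min with AlphaScreen beads. Recombinant human Tdp1 was used at 1 nM final.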
Pol kappa inh = qHTS for Inhibitors of Polymerase Kappa; purified Pol kappa, fluorescent DNA synthesis assay, 10 min; 400,000 compounds, 0.53% hits; DNA polymerase kappa (Homo sapiens), Q9UBT6; Potency, µM (doses to about 107 µM), hits mostly inhibitors
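10 nM Pol kappa preincubated 15 min at room temperature with compounds, then reaction started with substrate at 50 nM final. Fluorescence read kinetically at 0 and 10 min; buffer-only wells served as negative control.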
POLI inh = qHTS for Inhibitors of Polymerase Iota. DNA polymerase iota (Homo sapiens), Q9UNA4. Pol iota fluorescent replication assay, 10 min. Potency, µM (doses to about 115 µM), usual class: inhibitors. 390,000 compounds, 1% hits. AID 588590, 2011
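Pol iota at 10 nM preincubated 15 min with compounds at room temperature; reaction started with fluorescent substrate, 50 nM final. Fluorescence read kinetically at 0 and 10 min; buffer-only wells as negative control.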
A number is an active result; i = inactive; ? = inconclusive; nt = not tested or not shown; [ ] = another dose, or the depositor's remark. Most compounds without a hit are left out; they make up all but 2.4% or so of the library. Calls follow the shape of the dose curve; as a rule, active = well fitted curve in the direction sought with a large enough effect; inconclusive = small, poorly fitted or top-dose-only effect, or another doubt; inactive = no such curve, though single readings can be large; an effect the other way counts as inactive or inconclusive.

SMILES	FEN1 inhibitor	Pol eta inh	Pol beta inh	TDP1 block	Pol kappa inh	POLI inh
Cc1sc2nc(CN3CCCCC3)nc(Nc3ccc4c(c3)OCCO4)c2c1C	i	i	79.4µM	i	i	i
CCN1C(=O)CC(c2ccccc2)CC1=O	i	i	nt	i	i	79.4µM
Nc1[nH]c(N=NC(=O)c2ccccc2)c2ccccc12	i	i	i	i	i	?
CCN(CC)c1cc(C)c2cc(NC(=O)c3ccc(OC)c(OC)c3)ccc2n1	i	i	13µM	i	?	?
O=C(Nc1ncnc2sc3c(c12)CCCCC3)c1ccco1	i	22µM	i	i	i	i
COc1cccc(C(=O)NC2CC3CCCC(C2)N3CC(=O)Nc2ccccc2)c1 (configuration not stated)	i	?	39.8µM	nt	i	?
CC[C@]12c3[nH]c4cc(-c5ccco5)ccc4c3CCN1C(=O)[C@@H](CC(=O)NCC13CC4CC(CC(C4)C1)C3)C[C@@H]2C(=O)N1CCN(C(=O)c2ccco2)CC1	i	i	nt	i	i	28.2µM
COc1ccc(NC(=O)C(OC(=O)CNC(=O)c2ccccc2)c2ccccc2)c(C)c1 (configuration not stated)	nt	nt	nt	i	nt	nt
CN(C)CCCCCCNc1nccc(N2CCN(C)CC2)n1	i	nt	nt	nt	i	i
C#CCCCO/N=C1/[C@H]2O[C@@H]2[C@@H](O)[C@H]2[C@H]1CCn1c(=O)n(C)c(=O)n12	nt	nt	nt	i[21 µM]	nt	nt
O=Nc1ccc(NOC(=O)c2ccccc2Br)cc1	i	i	79.4µM	i	i	i
Cn1nnnc1SCC1=C(C(=O)O)N2C(=O)[C@@H](NC(=O)[C@@H](O)c3ccccc3)[C@@H]2SC1	nt	nt	nt	i[21 µM]	i[12 µM]	nt
CSc1nc(C)c2c(n1)N(c1ccc(O)cc1)CC2	i	35.5µM	?	nt	i	?
Cc1cc(-c2csc(NC(=O)c3ccc(=O)n(C)n3)n2)c(C)n1CC1CCCO1 (configuration not stated)	i	?	i	50µM	?	11µM
CCC(CC)NC(=O)Cc1ccc(S(=O)(=O)N2CCOCC2)s1	i	10µM	?	i	i	?
O=C(O)c1cc(N/N=C/c2cccs2)ccc1Cl	nt	nt	22.4µM	nt	nt	nt
Cc1ccc(C)c(N2CCN(C(=O)c3ccc4nc(-c5ccco5)c(-c5ccco5)nc4c3)CC2)c1	i	i	i	i	i	?
O=C(O)c1ccc(/C=C/c2nc3ccccc3c(=O)[nH]2)cc1	i	i	i	nt	i	?
CCCCCCCCCC[n+]1ccc(/C=C/c2c(C)[nH]c3ccccc23)cc1	79.4µM	nt	nt	nt	i	i
COc1cc(/C=N\Nc2nncn2N)ccc1OC(C)=O	i	i	i	i	i	7.08µM
COc1ccc(C=C2CS(=O)(=O)CC(=Cc3ccc(OC)cc3)C2=O)cc1	nt	50µM	nt	nt	nt	nt
c1nc(NCCN2CCOCC2)c2cc(-c3ccc4c(c3)OCO4)ccc2n1	nt	nt	nt	i	i	nt
COc1cccc(NC(=O)Cn2nc(C)c3c(C)n(-c4ccccc4)nc3c2=O)c1	i	i	i	i	i	89µM
Cn1ccsc1=NC(=O)c1ccc(=O)[nH]c1	i	i	i	i	i	i
CC1=C(C(=O)OC2CCCC2)C(c2c(F)cccc2Cl)CC(=O)N1 (configuration not stated)	i	i	i	i	i	i
SMILES	FEN1 inhibitor	Pol eta inh	Pol beta inh	TDP1 block	Pol kappa inh	POLI inh
Cc1ccccc1CNC(=O)Cn1ncn2nc(-c3cccs3)cc2c1=O	89µM	i	i	i	i	?
COc1cc(C2Nc3ccccc3C(=O)N2Cc2ccccc2)ccc1OCc1ccc(NC(C)=O)cc1 (configuration not stated)	nt	nt	nt	i	nt	nt
COc1ccc2[nH]cc(CCNc3ncnc4ccc(-c5ccccc5OC)cc34)c2c1	nt	nt	nt	nt	i	nt
CC(=O)NC(Cc1ccc(I)cc1)C(=O)NCC(N)C(=O)c1ccccc1 (configuration not stated)	i	nt	nt	nt	i	i
CCOC(=O)c1ccccc1NC(=O)c1sc2ncn(CC)c(=O)c2c1C	i	i	i	i[2.28 µM]	i	i
CCOC(=O)/C(C#N)=C/c1cccn1-c1ccc(Cl)cc1	i	i	i	i	i	i
CCCCN(CC)Cc1ccc(CNS(=O)(=O)c2cc3c(cc2Cl)NC(=O)CO3)o1	i	i	i	i	i	i
CCOc1ccc(NC(=O)CN2C(=O)S/C(=C/c3cccn3C)C2=O)cc1	i	i	i	i	i	i
Cc1nc2ccc(N)cc2c(=O)n1Cc1ccc(Cl)cc1	i	i	i	i	i	i
COc1ccc(Br)cc1C1NC(c2ccc3c(c2)OCO3)=CC(c2ccccc2O)N1 (configuration not stated)	i	nt	nt	i	i	i
Cc1ccnc(NS(=O)(=O)c2ccc(NC(=O)Cc3cccs3)cc2)n1	?	2.5µM	20µM	i	32µM	14µM
Cc1cc(-n2c(C)nc3ccccc3c2=O)ccc1NC(=O)c1cccc([N+](=O)[O-])c1C	i	i	i	i	i	i
COCCOC(=O)c1c(C)oc2ccc(NS(=O)(=O)c3ccc(C(=O)O)cc3)cc12	i	11µM	35µM	i	i	i
O=C(CCCCCN1CCN(c2ccccc2-c2ccccc2)CC1)NC1CCCc2ccccc21 (configuration not stated)	?	nt	nt	nt	i	nt
CCCCCC(=O)Cc1cc(O)cc(O)c1C(=O)Oc1cc(CC(=O)CCCCC)c(C(=O)O)c(OC)c1	nt	nt	nt	i	i	nt
NC(=O)CC[C@@H]1NC(=O)[C@H](CO)NC(=O)c2cc([N+](=O)[O-])cc(I)c2OCC[C@@H](C(N)=O)NC1=O	i	i	i	i	i	i
O=C(CCCc1c[nH]c2ccccc12)NCCc1c[nH]c2ccccc12	i	89µM	i	i	i	i
COc1cccc(CNC(=O)c2ccc(Cn3c(SCc4ccccc4)nc4cccnc43)cc2)c1	i	i	i	i	i	?
Cc1csc(SCC(=O)Nc2sc3c(c2C#N)CCC3)n1	i	?	20µM	i	i	?
O=C1/C(=C\c2ccc(O)c(O)c2)Oc2cc(O)ccc21	nt	nt	nt	i	4.74µM	nt
COc1ccc(Cl)cc1NC(=O)C1CCN(S(=O)(=O)c2ccc(F)cc2)CC1	?	i	i	nt	i	89.1µM
Cc1cc(C)c2nc3c(c(C(=O)O)c2c1)CCC3	i	14µM	18µM	i	i	?
O=C(NCc1ccco1)c1cccc2c1C(=O)c1ccc(N3CCC(Cc4ccccc4)CC3)cc1S2(=O)=O	i	i	nt	i	i	i
CCCCNC(=O)N1CCN(c2ccnc3cc(Cl)ccc23)CC1	?	?	i	nt	i	28.2µM
O=C1c2cc(O)cc(O)c2OC[C@@H]1c1ccc(O)c(O)c1	nt	nt	nt	i	15µM	nt
Cc1cccc(N(C)S(=O)(=O)c2c(C(=O)N3CCCCCC3)c(C)n(C)c2C)c1	i	i	i	i	i	i
Cc1ccc(S(=O)(=O)N(CC(=O)NCc2cccnc2)C2CCCCC2)cc1	i	i	i	i	i	i
Cc1ccccc1NC(=O)CN1C(=O)S/C(=C\c2ccc(-c3cccc(C(=O)O)c3C)o2)C1=O	i	?	35µM	i	?	?
Nc1[nH]c(N=NC(=O)c2ccc(Cl)cc2)c2ccccc12	i	i	79µM	i	i	i
CCCC[C@@H](C=O)NC(=O)[C@H](CC(C)C)NC(=O)[C@H](CC(C)C)NC(C)=O	nt	nt	nt	i	i[19.4 µM]	nt

High-throughput results (PubChem)
